Measured values as given in PubChem BioAssay (NCI).
This is part of a sample that, as a whole, favours compounds with a hit. Of some 79,000 tested, about 15% had one in any assay. Active and inactive are the calls of the source. Rule as the data show it: active = growth inhibition above about 70%; inactive = the rest.

Assays:
[1] = NCI Yeast Anticancer Drug Screen. Data for the rad50 strain (AID 155);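 also: 0% = growth of vehicle-only cultures of the same strain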; settings: S. cerevisiae rad50 strain growth inhibition, stronger effect = higher value
Method in brief: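 Growth of the mutant yeast was measured after compound exposure and referenced to vehicle-treated cultures.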

[2] = NCI Yeast Anticancer Drug Screen. Data for the mec2-1 strain (AID 157); settings: S. cerevisiae mec2-1 strain, stronger effect = higher value
Method in brief: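 Compounds were applied to mec2-1 yeast cells. Their growth was then compared with that of vehicle-treated cultures to give growth inhibition.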

[3] = NCI Yeast Anticancer Drug Screen. Data for the sgs1 mgt1 strain (AID 161);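 also: 0% = growth of cultures given vehicle only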; settings: S. cerevisiae sgs1 mgt1 strain, stronger effect = higher value
Method in brief: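 Yeast cells carrying a defined DNA-repair defect were exposed to test compounds. Growth inhibition was measured relative to vehicle-treated controls.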

[4] = NCI Yeast Anticancer Drug Screen. Data for the cln2 rad14 strain (AID 165);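 also: 0% = growth equal to vehicle treated cultures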; settings: S. cerevisiae cln2 rad14 strain, stronger effect = higher value
Method in brief: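 Strain: cln2 rad14 yeast, altered in cell cycle control and DNA damage repair. Read-out: growth inhibition vs vehicle.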

[5] = NCI Yeast Anticancer Drug Screen. Data for the bub3 strain (AID 167); settings: S. cerevisiae bub3 mutant strain, stronger effect = higher value
Method in brief: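 Whole-cell yeast assay. The mutant strain was incubated with compounds, and growth inhibition was determined by comparison with vehicle-treated cells.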

[6] = NCI Yeast Anticancer Drug Screen. Data for the mlh1 rad18 strain (AID 175); settings: S. cerevisiae mlh1 rad18 strain growth inhibition, stronger effect = higher value
Method in brief: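 A repair-deficient yeast strain is exposed to test compound, and growth is scored relative to vehicle-treated controls.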

[7] = at 5.0 µM (retest, dose inferred, filed as 0.5)
[8] = at 50.0 µM (retest, dose inferred, filed as 5.0)

Measured: growth inhibition

CN(C)c1nc(=NCc2ccco2)ss1
inactive: [1]; [7] 12% | [1]; [8] 51% | [1]; at 50.0 µM 1.8% | [2]; [7] 17% | [2]; [8] 53% | [2]; at 50.0 µM 2.3% | [3]; [7] 25% | [3]; at 50.0 µM 17.9% | [4]; [7] 13% | [4]; [8] 32% | [4]; at 50.0 µM 5.2% | [5]; [7] 32% | [5]; at 50.0 µM -53% | [6]; [7] 29% | [6]; at 50.0 µM 9.8%
active: [3]; [8] 80% | [5]; [8] 76% | [6]; [8] 74%

CCOC(=O)/C(=C\n1c(=O)sc2ccccc21)C(=O)c1ccccc1
inactive: [1]; [7] 18% | [1]; [8] 24% | [1]; at 50.0 µM 24.6% | [2]; [7] 19% | [2]; [8] 55% | [2]; at 50.0 µM 50.5% | [3]; [7] 27% | [3]; [8] 64% | [4]; [7] 22% | [4]; [8] 26% | [4]; at 50.0 µM 19.5% | [5]; [7] 21% | [5]; [8] 57% | [5]; at 50.0 µM 7.95% | [6]; [7] 20% | [6]; [8] 41% | [6]; at 50.0 µM 36.2%
active: [3]; at 50.0 µM 74.8%

CN(C)CC(C)(C)C(/C=C/c1ccccc1)=N\Nc1ccccc1
inactive: [1]; [7] 3% | [1]; [8] 61% | [2]; [7] 0% | [2]; [8] 68% | [3]; [7] 12% | [4]; [7] 6% | [4]; [8] 47% | [5]; [7] 1% | [6]; [7] 2%
active: [1]; at 50.0 µM 98.1% | [2]; at 50.0 µM 90.2% | [3]; [8] 72% | [3]; at 50.0 µM 97.8% | [4]; at 50.0 µM 97.3% | [5]; [8] 91% | [5]; at 50.0 µM 98.6% | [6]; [8] 76% | [6]; at 50.0 µM 98.3%

CC(Cl)C(=O)Nc1cc2ccccc2oc1=O (stereo not given)
inactive: [1]; [7] -7% | [1]; [8] 9% | [1]; at 50.0 µM 10.7% | [2]; [7] -3% | [2]; [8] 7% | [2]; at 50.0 µM 6.15% | [3]; [7] 6% | [3]; [8] 4% | [3]; at 50.0 µM 9.2% | [4]; [7] 10% | [4]; [8] -1% | [4]; at 50.0 µM 0.35% | [5]; [7] -5% | [5]; [8] -2% | [5]; at 50.0 µM 2.45% | [6]; [7] -21% | [6]; [8] -3% | [6]; at 50.0 µM -11.2%

CC1N(O)C(c2ccccc2)C(c2ccccc2)=[N+]1[O-] (stereo not given)
inactive: [1]; [7] 16% | [1]; [8] 25% | [1]; at 50.0 µM -5.7% | [2]; [7] 11% | [2]; [8] 14% | [2]; at 50.0 µM -26.9% | [3]; [7] 16% | [3]; [8] 26% | [3]; at 50.0 µM -20.4% | [4]; [7] 22% | [4]; [8] 17% | [4]; at 50.0 µM 8.8% | [5]; [7] 22% | [5]; [8] 26% | [5]; at 50.0 µM -20.9% | [6]; [7] 13% | [6]; [8] 22% | [6]; at 50.0 µM -37.4%

O=C(O)Cc1cccc2c(=O)c3cccc([N+](=O)[O-])c3[nH]c12
inactive: [1]; [7] 32% | [2]; [7] 24% | [2]; at 50.0 µM 58% | [3]; [7] 24% | [3]; [8] 60% | [3]; at 50.0 µM 53.1% | [4]; [7] 28% | [4]; at 50.0 µM 65% | [5]; [7] 22% | [5]; at 50.0 µM 45.5% | [6]; [7] 28% | [6]; at 50.0 µM 69.8%
active: [1]; [8] 87% | [1]; at 50.0 µM 74.6% | [2]; [8] 83% | [4]; [8] 79% | [5]; [8] 85% | [6]; [8] 86%

CCOC(=O)C1=C(N)N(S(=O)(=O)c2ccc(C)cc2)CCC(C(=O)OC)=C1
active: [3]; at 50.0 µM 82%
inactive: [1]; [7] 3% | [1]; [8] -4% | [1]; at 50.0 µM 30.4% | [2]; [7] 0% | [2]; [8] 0% | [2]; at 50.0 µM 31.9% | [3]; [7] 5% | [3]; [8] -1% | [4]; [7] 5% | [4]; [8] -6% | [4]; at 50.0 µM -3.15% | [5]; [7] 1% | [5]; [8] -4% | [5]; at 50.0 µM 26.2% | [6]; [7] -2% | [6]; [8] -3% | [6]; at 50.0 µM 56.1%

CC1=C(C(=O)Nc2ccccc2)C(c2ccc(Cl)c(Cl)c2)C(C(=O)Nc2ccccc2)=C(C)N1
active: [1]; at 50.0 µM 89% | [2]; at 50.0 µM 92.8% | [3]; at 50.0 µM 91.1% | [4]; at 50.0 µM 91% | [5]; at 50.0 µM 91.5% | [6]; at 50.0 µM 90.6%
inactive: [1]; [7] 26% | [1]; [8] 26% | [2]; [7] 21% | [2]; [8] 21% | [3]; [7] 29% | [3]; [8] 29% | [4]; [7] 8% | [4]; [8] 8% | [5]; [7] 1% | [5]; [8] 1% | [6]; [7] 25% | [6]; [8] 25%

CCN(CC)C(=O)CCCC1CCCCC1
inactive: [1]; [7] 1% | [1]; [8] 23% | [1]; at 50.0 µM 45.6% | [2]; [7] -3% | [2]; [8] 4% | [2]; at 50.0 µM 13.2% | [3]; [7] 0% | [3]; [8] 20% | [3]; at 50.0 µM 66.5% | [4]; [7] 0% | [4]; [8] 11% | [4]; at 50.0 µM -9% | [5]; [7] 6% | [5]; [8] 25% | [5]; at 50.0 µM 44% | [6]; [7] 1% | [6]; [8] 7% | [6]; at 50.0 µM 26.9%

c1ccc(-c2c3ccccc3cc3ccc4ccccc4c23)nc1
inactive: [1]; [7] 8% | [1]; [8] 48% | [2]; [7] -6% | [2]; [8] 40% | [2]; at 50.0 µM 52.9% | [3]; [7] 0% | [3]; [8] -42% | [3]; at 50.0 µM 62.3% | [4]; [7] 10% | [4]; [8] 45% | [4]; at 50.0 µM 49.5% | [5]; [7] 3% | [6]; [7] -8% | [6]; [8] 43%
active: [1]; at 50.0 µM 78.7% | [5]; [8] 71% | [5]; at 50.0 µM 71% | [6]; at 50.0 µM 81.2%
